bovine MsrA act: bovine methionine sulfoxide reductase A activation; purified bovine MsrA, absorbance read-out; activation, % at 10.6 µM; actives 0.3% (n = 360,000); AID 602163; in the data active means activation above about 7.5%;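 further: 0% = vehicle and 100% = reference activator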
HTR5A inv ag: counter-screen for OPRM1-OPRD1 inverse agonists: human HTR5A inverse agonism | actives 0.083% (n = 340,000) | inhibition, % at 9.3 µM | AID 504634 | P47898 | HTR5A cell line, luminescence; in the data active means inhibition mostly above about 23%, no sharp cut-off; inactive means mostly below about 18%;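 further: 0% = cells with DMSO and 100% = no-cell wells with DMSO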
MOR-DOR inv ag: inverse agonists of human mu-delta opioid receptor heterodimerization | P35372+P41143 | cell-based MOR-DOR heterodimer luminescence, inverse agonism | inhibition, % at 9.3 µM | actives 0.21% (n = 340,000) | AID 504357; in the data active means inhibition above about 22%, passing the limit was not always enough;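 further: 0% = cells with DMSO and 100% = wells without cells with DMSO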
Target sequence (P35372 whole entry, looked up): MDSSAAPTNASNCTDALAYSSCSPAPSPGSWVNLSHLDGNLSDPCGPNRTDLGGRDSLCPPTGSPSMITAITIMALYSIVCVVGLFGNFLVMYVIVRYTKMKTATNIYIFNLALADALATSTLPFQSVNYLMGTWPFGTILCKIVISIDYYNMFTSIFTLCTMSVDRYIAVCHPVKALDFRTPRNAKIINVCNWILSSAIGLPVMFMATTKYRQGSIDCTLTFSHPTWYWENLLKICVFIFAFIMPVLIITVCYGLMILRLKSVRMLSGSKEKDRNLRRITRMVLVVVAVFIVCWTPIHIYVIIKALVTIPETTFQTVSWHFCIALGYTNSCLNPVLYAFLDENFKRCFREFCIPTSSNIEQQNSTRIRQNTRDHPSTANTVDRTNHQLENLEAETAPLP
Target sequence (P41143 whole entry, looked up): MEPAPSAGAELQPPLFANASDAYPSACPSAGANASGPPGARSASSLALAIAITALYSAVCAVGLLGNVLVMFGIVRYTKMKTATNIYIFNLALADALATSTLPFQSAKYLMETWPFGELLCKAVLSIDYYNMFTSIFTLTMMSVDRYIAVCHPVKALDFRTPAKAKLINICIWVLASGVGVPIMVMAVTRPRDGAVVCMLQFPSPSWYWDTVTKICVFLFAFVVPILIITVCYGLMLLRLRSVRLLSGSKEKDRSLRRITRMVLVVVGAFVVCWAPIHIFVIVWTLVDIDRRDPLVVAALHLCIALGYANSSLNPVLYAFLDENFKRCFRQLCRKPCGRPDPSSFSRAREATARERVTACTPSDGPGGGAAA
MOR-DOR ag: agonists of human mu-delta opioid receptor heterodimerization. P35372+P41143. cells, OPRM1-OPRD1 heterodimerization, luminescence. activation, % at 9.3 µM. actives 0.3% (n = 340,000);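 further: 0% = vehicle-treated cells and 100% = reference agonist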
HTR5A ag ctr: activates human HTR5A in OPRM1-OPRD1 agonist counter-screen; HTR5A agonist assay, luminescence, cell-based; actives 0.61% (n = 340,000); activation, % at 9.3 µM; in the data active means activation mostly above about 9.5%, no sharp cut-off; inactive means mostly below about 7.6%;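 further: 0% = cells with vehicle only and 100% = reference agonist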
MsrA inhibitor: bovine MsrA inhibition | purified bovine MsrA, absorbance read-out | inhibition, % at 15.5 µM | actives 0.75% (n = 360,000) | AID 651718; in the data active means inhibition above about 4.5%;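 further: 0% = vehicle wells with enzyme and 100% = reference inhibitor wells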
OPRM1-D1 ag cf: OPRM1-OPRD1 heterodimer agonism, confirmation; actives 45% (n = 830); cells, MOR-DOR heterodimerization, luminescence complementation; activation, % at 9.3 µM; shares compounds with MOR-DOR ag; AID 504904;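 further: 0% = vehicle-treated cells and 100% = reference agonist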
HTR5A ag counter: activates human HTR5A in OPRM1-OPRD1 agonist counter-screen; activation, % at 9.3 µM; actives 8% (n = 830); shares compounds with MOR-DOR ag; HTR5A agonist counterscreen, cell luminescence; in the data active means activation above about 17%;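 further: 0% = vehicle-treated cells and 100% = reference agonist response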
Numbers without * were called inactive; i = inactive; · = no result given. Compounds with a hit are over-represented: about 1.9% of the library has one in this group of screens. Unless noted, no stated cut-off is given here; in the data, active means activation above about 18%; inactive means the rest.

SMILES	bovine MsrA act	HTR5A inv ag	MOR-DOR inv ag	MOR-DOR ag	HTR5A ag ctr	MsrA inhibitor	OPRM1-D1 ag cf	HTR5A ag counter
CN(C(=O)c1ccc(NC(=O)Cc2cccc(NC(=O)C3CCN(C(=O)CCc4ccccc4)CC3)c2)cc1)C1CC1	·	·	·	·	·	0	·	·
Cc1ccc(C(Nc2ccccc2)c2ccc3ccc(C)nc3c2O)c(C)c1 (stereo not given)	·	·	·	·	·	0	·	·
CC1CC(C)CN(CCCNC(=O)CN2C(=O)CSc3ccc(S(=O)(=O)N4CCOCC4)cc32)C1 (stereo not given)	6	-33	14	-3	12*	0	·	·
O=P(CCCCCCCCCP(=O)(c1ccccc1)c1ccccc1)(c1ccccc1)c1ccccc1	5	-43	-112	21*	6	1	-1	-5
Cc1ccc(C)c(-n2cc(CNCCc3cnccn3)c(-c3ccccc3)n2)c1	3	-25	-275	54*	8	-1	79*	-1
C=C1[C@H](C)CN(S(=O)C(C)(C)C)[C@H]1CCO (stereo not given in full)	·	·	·	·	·	0	·	·
CCCCOCC1CN(CCCC)S(=O)(=O)c2c(cccc2N(C)S(=O)(=O)c2ccc(C)cc2)O1 (stereo not given)	·	·	·	·	·	1	·	·
Cc1ccc(NC(=O)Cn2c(O)c(N=NC(N)=S)c3ccccc32)cc1	-4	-32	-91	20*	8	0	9	6
CC1CCC(C(C)C)C(OC(=O)COC(=O)c2cc(O)ccc2N)C1 (stereo not given)	0	-44	-134	24*	7	0	0	-10
O=C1CSC(c2cccs2)N1c1nncs1 (stereo not given)	·	·	·	·	·	0	·	·
CCOC(=O)C1=C(C)N(CCCC(=O)O)C(=O)NC1c1ccccc1OS(=O)(=O)c1ccccc1[N+](=O)[O-] (stereo not given)	-4	-8	-324	56*	3	-1	10	9
COc1ccc(-c2nc(CN3CCC(C(=O)NC4CCCc5ccccc54)CC3)c(C)o2)cc1OC (stereo not given)	-1	5	i	199*	2	1	38*	5
CCOC(=O)c1cc(NC(=O)c2ccc(Cl)cc2)c(=O)n2c1oc1ccc(Cl)cc12	-2	-4	6	-1	4	1	·	·
O=C(Nc1cccnc1)c1cc(-c2cccnc2)nc2ccc(Br)cc12	0	12	-19	3	3	0	·	·
CC(C)c1ccc(OCC(O)CNC(C)c2ccccc2)cc1 (stereo not given)	1	-41	-18	4	12*	3	·	·
CN(C)C(CNC(=S)Nc1cccc(Cl)c1)c1cccnc1 (stereo not given)	1	18	i	324*	1	0	331*	5
Cc1ccc(C(=O)COC(=O)CNC(=O)Cc2ccccc2)cc1	-3	-19	19	-4	2	0	·	·
OC[C@H]1O[C@@H](c2nc(-c3ccc(Br)cc3)no2)C[C@@H]1O	-1	·	·	·	·	1	·	·
Cc1cc(N2CCN(C(=O)OC(C)(C)C)C[C@H]2C)ccc1N1CCN(Cc2ccccc2)[C@@H](C)C1	·	·	·	·	·	-2	·	·
Fc1ccc(/C=C\c2nccc3c2[nH]c2ccccc23)cc1	-4	-17	-87	19*	8	0	33*	37*
CN(C)CCCN(C(=O)c1ccc(S(=O)(=O)N2CCCCCC2)cc1)c1nc2ccc(F)cc2s1	-4	-3	i	155*	2	0	3	2
COc1cc(C(O)c2nc(-c3ccc(C)c(C)c3)cs2)ccc1F (stereo not given)	0	·	·	·	·	0	·	·
Cc1ccc(S(=O)(=O)NC(=O)C2(C)CCN2C(=O)c2ccccc2)cc1 (stereo not given)	-2	·	·	·	·	1	·	·
COc1cc2nc(N3CCNCC3)nc(N)c2cc1OC	-12	-30	8	-2	1	0	·	·
O=C1OCCN1C(=O)[C@H]1[C@H](c2ccc(Cl)cc2)C(c2ccccc2)=NN1c1ccccc1	0	-20	-16	3	5.5*	3	·	·
SMILES	bovine MsrA act	HTR5A inv ag	MOR-DOR inv ag	MOR-DOR ag	HTR5A ag ctr	MsrA inhibitor	OPRM1-D1 ag cf	HTR5A ag counter
Cn1c(SCc2ccccc2)nc(C(F)(F)F)cc1=O	-2	-8	-34	7	3	-1	·	·
COc1ccc(C(=O)OCC(=O)N(C)C2CCS(=O)(=O)C2)cc1Br (stereo not given)	-8	10	-298	76*	-2	-1	-1	0
CSc1ccc(C(=O)NCC(c2ccco2)N(C)C)cc1[N+](=O)[O-] (stereo not given)	-2	-17	i	251*	6	0	242*	1
O=C(N/N=C/c1c(O)ccc2ccccc12)c1ccc(Br)o1	-4	-16	-139	24*	4	0	-3	-6
CN1CCCCC(NC(=O)c2ccc3ccccc3c2)C1=O (stereo not given)	·	·	·	·	·	0	·	·
Cc1cc(Cl)ccc1OCC(=O)N[C@@H](Cc1ccccc1)c1nc2ccccc2[nH]1	-8	-25	-128	24*	6	1	44*	2
COC(=O)C1=C(C)N(Cc2ccccc2C(F)(F)F)C(=NCc2ccc(OC)cc2)NC1c1ccccc1 (stereo not given)	·	·	·	·	·	-1	·	·
OCc1cn(-c2ccccc2)nc1-c1ccc2c(c1)OCCO2	-1	17	3	-1	3	0	·	·
COc1ccc(C2Nc3ccccc3C(=O)N2c2ccccc2)cc1CSc1ccccn1 (stereo not given)	-12	-3	-139	27*	0	2	28*	-2
COc1ccc(NC(=O)C(c2ccncc2)n2c(=O)c(-c3ccccc3)nc3ccccc32)cc1 (stereo not given)	·	·	·	·	·	3	·	·
COc1ccc(CN2CCC(N(CCc3ccccc3)Cc3ccccc3)CC2)c(OC)c1	-1	-9	i	107*	3	0	3	7
O=C(Nc1ccccn1)c1cc2cc([N+](=O)[O-])ccc2s1	-2	2	-303	61*	2	1	31*	4
CN(C)C(CNC(=O)c1ccc2ccccc2c1)c1ccco1 (stereo not given)	-4	-3	-158	30*	1	1	33*	4
CC(C)c1ccc(S(=O)(=O)Nc2ccc(SC(F)F)cc2)cc1	1	-7	-114	18*	2	0	0	-4
CCOC(=O)C1=C(C)N(CCCCCC(=O)O)C(=O)NC1c1ccccc1OS(=O)(=O)c1ccc(C)cc1 (stereo not given)	-1	-15	-335	57*	6	-1	4	8

Screening data as filed in PubChem.
